For some of these results: Entries with a potency or affinity are not part of this list.
Assays:
Parameters in all cases: scale not given: direction of the effect not stated beside the values
[1] = biological target: Protein translocase subunit SecA (Escherichia coli (strain K12)) (UniProt P10408); assay: Assay to Identify E. coli SecA ATPase Inhibitors; format: functional; conditions: 30 µM
[2] = biological target: T1, Ubiquitin-activating enzyme e1, putative (Leishmania donovani (strain BPK282A1)) (UniProt E9BSI1); assay: Leishmania donovani Ubiquitin Activating Enzyme (LdE1); format: functional; conditions: 30 µM
T1 sequence (whole entry): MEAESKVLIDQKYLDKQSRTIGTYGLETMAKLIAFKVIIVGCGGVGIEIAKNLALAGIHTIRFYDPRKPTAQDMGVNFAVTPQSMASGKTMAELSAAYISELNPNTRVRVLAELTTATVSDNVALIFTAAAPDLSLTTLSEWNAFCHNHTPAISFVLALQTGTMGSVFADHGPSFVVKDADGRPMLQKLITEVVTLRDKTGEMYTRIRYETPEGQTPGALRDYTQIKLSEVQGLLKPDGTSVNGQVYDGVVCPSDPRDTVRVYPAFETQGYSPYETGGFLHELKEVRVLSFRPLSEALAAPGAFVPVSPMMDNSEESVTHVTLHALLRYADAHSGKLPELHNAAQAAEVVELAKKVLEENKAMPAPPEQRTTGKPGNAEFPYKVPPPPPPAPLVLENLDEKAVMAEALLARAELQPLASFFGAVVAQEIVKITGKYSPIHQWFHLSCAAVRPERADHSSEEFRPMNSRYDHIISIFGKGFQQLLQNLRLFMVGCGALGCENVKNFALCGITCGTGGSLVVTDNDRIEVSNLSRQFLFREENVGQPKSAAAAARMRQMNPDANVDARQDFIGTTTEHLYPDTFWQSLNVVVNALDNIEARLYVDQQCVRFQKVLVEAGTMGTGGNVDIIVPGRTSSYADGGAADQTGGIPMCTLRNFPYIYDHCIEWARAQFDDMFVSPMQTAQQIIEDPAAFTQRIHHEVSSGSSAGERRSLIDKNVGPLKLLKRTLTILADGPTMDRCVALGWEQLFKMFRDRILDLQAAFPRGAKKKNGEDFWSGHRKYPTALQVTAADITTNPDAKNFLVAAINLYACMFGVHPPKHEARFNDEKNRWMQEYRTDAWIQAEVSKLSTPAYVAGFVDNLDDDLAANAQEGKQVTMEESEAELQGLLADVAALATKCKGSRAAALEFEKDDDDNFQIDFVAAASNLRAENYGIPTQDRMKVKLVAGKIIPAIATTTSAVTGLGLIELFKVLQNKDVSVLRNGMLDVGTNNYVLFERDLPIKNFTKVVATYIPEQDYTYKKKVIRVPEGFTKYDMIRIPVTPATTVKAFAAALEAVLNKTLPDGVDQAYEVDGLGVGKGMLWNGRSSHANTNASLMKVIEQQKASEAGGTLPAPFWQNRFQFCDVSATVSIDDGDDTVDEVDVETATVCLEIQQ

[3] = biological target: AMP-activated protein kinase, AMPK (Homo sapiens) (UniProt P54646+O43741+P54619+Q9UGJ0+Q9Y478+Q13131+Q9UGI9); assay: AMP-dependent Kinase enzyme assay. An in vitro enzyme assay that detects ADP turnover that is directly proportional to AMPK activity. This uses naive AMPK that is activated during the assay with MK-8722; format: functional; conditions: 30 µM
[4] = biological target: Sialic acid-binding Ig-like lectin 9 (Homo sapiens) (UniProt Q9Y336); assay: Hs-Siglec9 ALPHAscreen SOP 20170721; conditions: 10 µM
Trypanosoma cruzi = assay: Trypanosoma cruzi phosphomannomutase and mannose-1-phosphate guanylyltransferase assay; format: functional; conditions: 10 µM
[5] = biological target: T2, Arginase-2, mitochondrial (Homo sapiens) (UniProt P78540); assay: in vitro enzyme assay to detect the production of urea directly proportional to the activity of Arginase II; format: functional; conditions: 33.3 µM; also: in the data most compounds retested in dose-response had high values
T2 sequence (whole entry): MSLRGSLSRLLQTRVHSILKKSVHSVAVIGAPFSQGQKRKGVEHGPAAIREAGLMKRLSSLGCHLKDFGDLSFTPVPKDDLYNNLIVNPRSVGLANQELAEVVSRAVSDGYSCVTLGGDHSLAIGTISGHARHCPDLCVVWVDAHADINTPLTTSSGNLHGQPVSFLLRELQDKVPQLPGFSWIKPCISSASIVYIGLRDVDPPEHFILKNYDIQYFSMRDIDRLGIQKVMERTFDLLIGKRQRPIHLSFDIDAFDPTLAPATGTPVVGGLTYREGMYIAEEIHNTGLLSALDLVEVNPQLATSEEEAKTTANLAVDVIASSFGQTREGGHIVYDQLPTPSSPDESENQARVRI

[6] = biological target: T3, Proteasome subunit beta (Trypanosoma cruzi) (UniProt O96673); assay: Trypanosoma cruzi proteasome chymotrypsin-like activity (TcProtChymo) assay.; also: in the data most compounds retested in dose-response had high values; format: functional; conditions: 9.37 µM
T3 sequence (whole entry): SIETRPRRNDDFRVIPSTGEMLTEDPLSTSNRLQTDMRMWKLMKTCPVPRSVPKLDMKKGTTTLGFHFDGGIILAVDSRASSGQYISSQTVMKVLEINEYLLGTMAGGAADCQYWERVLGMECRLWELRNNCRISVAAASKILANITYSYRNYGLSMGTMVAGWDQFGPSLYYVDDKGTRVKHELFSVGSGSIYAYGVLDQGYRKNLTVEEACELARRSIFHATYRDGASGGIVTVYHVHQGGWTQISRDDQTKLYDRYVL

Homo sapiens = species on record: Homo sapiens; assay: To identify inhibition of the IFN signalling (Jak-Stat) pathway via expression of an eGFP reporter gene under the control of an IFN-stimulated response element (ISRE) containing MxA promoter.; format: functional; conditions: 30 µM
[7] = biological target: T4, Tyrosyl-tRNA synthetase, putative (Trypanosoma cruzi (strain CL Brener)) (UniProt Q4DSP6); assay: Trypanosoma cruzi tyrosyl tRNA synthetase (TcYRS) _High Tyrosine SOP; format: functional; conditions: 30 µM; also: in the data most compounds retested in dose-response had high values
T4 sequence (whole entry): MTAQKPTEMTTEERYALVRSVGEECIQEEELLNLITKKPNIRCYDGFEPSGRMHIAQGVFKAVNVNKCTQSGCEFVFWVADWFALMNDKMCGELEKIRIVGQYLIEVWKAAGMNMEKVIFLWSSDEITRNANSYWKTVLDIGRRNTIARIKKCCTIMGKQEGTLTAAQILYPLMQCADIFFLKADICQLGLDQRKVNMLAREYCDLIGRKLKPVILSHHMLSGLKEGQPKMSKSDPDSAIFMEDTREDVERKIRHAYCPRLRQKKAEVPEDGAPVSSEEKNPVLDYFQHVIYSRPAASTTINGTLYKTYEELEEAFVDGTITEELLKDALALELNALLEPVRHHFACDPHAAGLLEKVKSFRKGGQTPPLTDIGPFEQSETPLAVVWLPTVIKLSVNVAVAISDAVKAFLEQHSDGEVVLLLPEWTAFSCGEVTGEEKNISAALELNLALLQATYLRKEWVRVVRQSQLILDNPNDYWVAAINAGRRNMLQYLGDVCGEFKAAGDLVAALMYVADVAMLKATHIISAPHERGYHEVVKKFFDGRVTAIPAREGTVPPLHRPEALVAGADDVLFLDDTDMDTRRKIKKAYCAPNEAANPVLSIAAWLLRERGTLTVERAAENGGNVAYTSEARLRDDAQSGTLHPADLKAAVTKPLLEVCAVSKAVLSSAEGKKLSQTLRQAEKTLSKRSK

[8] = biological target: T4, Tyrosyl-tRNA synthetase, putative (Trypanosoma cruzi (strain CL Brener)); assay: Trypanosoma cruzi tyrosyl tRNA synthetase (TcYRS) SOP; format: functional; conditions: 30 µM
[9] = biological target: Chromo domain-containing protein 1 (Saccharomyces cerevisiae (strain ATCC 204508 / S288c) (Baker's yeast)) (UniProt P32657); assay: ScCHD-1 Enzyme Inhibition Assay; format: functional; conditions: 30 µM; also: in the data most compounds retested in dose-response had high values
Chain of Chromo domain-containing protein 1 (Saccharomyces cerevisiae (strain ATCC 204508 / S288c) (Baker's yeast)) (P32657 whole entry, the tested form may be a part): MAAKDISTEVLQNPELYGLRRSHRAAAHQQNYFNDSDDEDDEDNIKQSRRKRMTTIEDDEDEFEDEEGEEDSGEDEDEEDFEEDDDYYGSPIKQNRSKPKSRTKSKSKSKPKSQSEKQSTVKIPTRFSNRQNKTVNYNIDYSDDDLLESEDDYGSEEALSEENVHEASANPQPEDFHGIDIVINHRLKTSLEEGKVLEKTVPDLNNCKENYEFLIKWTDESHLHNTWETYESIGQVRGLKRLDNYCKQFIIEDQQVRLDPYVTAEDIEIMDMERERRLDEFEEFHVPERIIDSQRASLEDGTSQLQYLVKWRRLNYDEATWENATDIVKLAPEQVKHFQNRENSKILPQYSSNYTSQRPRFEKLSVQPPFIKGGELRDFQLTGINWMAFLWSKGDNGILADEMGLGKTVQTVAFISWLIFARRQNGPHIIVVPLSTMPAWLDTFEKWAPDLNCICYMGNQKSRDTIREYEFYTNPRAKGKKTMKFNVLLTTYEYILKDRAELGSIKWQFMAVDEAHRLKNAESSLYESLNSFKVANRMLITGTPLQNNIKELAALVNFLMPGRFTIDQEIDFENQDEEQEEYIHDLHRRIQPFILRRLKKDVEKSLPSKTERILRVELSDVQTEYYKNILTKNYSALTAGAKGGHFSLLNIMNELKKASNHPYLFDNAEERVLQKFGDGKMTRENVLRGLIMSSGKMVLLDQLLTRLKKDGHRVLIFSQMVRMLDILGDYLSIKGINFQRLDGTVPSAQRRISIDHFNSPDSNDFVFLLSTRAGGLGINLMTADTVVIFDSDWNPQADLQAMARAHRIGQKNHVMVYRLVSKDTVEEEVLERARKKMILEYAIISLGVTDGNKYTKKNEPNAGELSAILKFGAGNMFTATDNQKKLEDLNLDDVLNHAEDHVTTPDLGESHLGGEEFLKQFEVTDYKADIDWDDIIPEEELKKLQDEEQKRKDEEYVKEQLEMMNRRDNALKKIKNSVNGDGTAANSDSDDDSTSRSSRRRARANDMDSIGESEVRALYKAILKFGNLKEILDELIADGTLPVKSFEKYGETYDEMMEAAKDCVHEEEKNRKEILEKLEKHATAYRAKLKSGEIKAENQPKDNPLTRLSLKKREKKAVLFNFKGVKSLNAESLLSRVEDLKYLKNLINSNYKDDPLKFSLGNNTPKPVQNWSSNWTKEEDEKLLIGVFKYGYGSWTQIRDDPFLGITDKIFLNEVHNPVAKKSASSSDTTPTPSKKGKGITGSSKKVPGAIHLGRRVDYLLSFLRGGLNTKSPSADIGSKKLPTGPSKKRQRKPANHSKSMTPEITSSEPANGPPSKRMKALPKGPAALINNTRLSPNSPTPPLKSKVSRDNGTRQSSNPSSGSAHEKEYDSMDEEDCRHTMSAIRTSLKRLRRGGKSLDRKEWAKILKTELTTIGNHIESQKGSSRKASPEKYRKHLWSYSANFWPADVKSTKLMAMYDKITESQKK

Chain of Sialic acid-binding Ig-like lectin 9 (Homo sapiens) (Q9Y336 whole entry): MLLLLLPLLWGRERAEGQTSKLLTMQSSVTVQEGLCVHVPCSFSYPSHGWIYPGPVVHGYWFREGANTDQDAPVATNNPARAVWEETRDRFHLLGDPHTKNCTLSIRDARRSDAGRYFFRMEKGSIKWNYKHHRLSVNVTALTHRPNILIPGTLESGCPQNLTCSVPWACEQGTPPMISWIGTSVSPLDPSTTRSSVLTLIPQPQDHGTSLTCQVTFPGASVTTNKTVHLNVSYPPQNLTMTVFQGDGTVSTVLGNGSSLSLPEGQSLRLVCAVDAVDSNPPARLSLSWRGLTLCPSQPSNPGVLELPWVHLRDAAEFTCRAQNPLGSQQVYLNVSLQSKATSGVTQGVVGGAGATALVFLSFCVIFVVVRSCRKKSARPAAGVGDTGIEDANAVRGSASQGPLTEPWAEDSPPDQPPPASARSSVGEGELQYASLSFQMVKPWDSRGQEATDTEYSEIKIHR
Chain of Protein translocase subunit SecA (Escherichia coli (strain K12)) (P10408 whole entry): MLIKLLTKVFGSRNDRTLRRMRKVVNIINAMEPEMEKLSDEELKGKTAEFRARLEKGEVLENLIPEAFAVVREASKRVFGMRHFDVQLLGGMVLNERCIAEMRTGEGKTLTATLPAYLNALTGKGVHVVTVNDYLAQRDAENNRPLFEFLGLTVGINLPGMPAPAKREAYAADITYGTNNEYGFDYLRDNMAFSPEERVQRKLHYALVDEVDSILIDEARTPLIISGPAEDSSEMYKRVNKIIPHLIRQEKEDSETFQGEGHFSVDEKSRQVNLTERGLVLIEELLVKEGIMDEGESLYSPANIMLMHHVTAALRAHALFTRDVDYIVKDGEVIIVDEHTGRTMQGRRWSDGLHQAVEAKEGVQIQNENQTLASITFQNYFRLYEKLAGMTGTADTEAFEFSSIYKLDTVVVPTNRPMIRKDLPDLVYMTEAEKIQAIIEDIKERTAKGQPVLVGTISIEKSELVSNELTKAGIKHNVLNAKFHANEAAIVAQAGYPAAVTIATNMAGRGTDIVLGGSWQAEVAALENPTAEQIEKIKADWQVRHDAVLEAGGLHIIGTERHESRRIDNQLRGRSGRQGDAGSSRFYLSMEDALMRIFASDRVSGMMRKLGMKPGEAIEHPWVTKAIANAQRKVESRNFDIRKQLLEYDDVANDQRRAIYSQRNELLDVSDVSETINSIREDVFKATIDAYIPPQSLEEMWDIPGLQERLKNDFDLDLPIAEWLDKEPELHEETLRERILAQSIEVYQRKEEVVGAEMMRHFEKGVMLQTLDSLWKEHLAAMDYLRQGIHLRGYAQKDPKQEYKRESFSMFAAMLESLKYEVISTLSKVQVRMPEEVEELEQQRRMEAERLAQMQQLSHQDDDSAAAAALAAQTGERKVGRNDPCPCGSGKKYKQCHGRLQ

CCCNC(=O)c1cnc(N(C)C)nc1COC
Percent Effect [1]: -3.99% | Percent Effect [2]: 9.33% | Percent Effect [3]: 7.82% | Percent Effect [4]: 8.88% | Percent Effect (Trypanosoma cruzi): 2.75% | Percent Effect [5]: -2.99% | Percent Effect [6]: 8.69% | Percent Effect (Homo sapiens): 13.2% | Percent Effect [7]: 1.06% | Percent Effect [8]: 10.3% | Percent Effect [9]: -3.99%

COCC(=O)N1CC[C@@H]2O[C@@H](COCc3csc(C)n3)CC[C@@H]21
Percent Effect [1]: -2.35% | Percent Effect [2]: 13.5% | Percent Effect [3]: 4.29% | Percent Effect [4]: -14.3% | Percent Effect (Trypanosoma cruzi): -2.25% | Percent Effect [5]: 7.96% | Percent Effect [6]: 26.9% | Percent Effect (Homo sapiens): -1.3% | Percent Effect [7]: 8.65% | Percent Effect [8]: 12.8% | Percent Effect [9]: -4.47%

CCCc1nc(CN2CCCC(Cn3cncn3)C2)no1 (stereo unspecified)
Percent Effect [1]: -6.43% | Percent Effect [2]: -1.27% | Percent Effect [3]: 0.957% | Percent Effect [4]: -0.585% | Percent Effect (Trypanosoma cruzi): 0.718% | Percent Effect [5]: 0.215% | Percent Effect [6]: 2.06% | Percent Effect (Homo sapiens): 4.36% | Percent Effect [7]: 5.21% | Percent Effect [8]: 15.2% | Percent Effect [9]: -25.2%

CN(C)CCN1CCO[C@H]2CN(Cc3cnn(C)c3)C[C@H]21
Percent Effect [1]: -3.56% | Percent Effect [2]: 0% | Percent Effect [3]: -1.78% | Percent Effect [4]: 7.45% | Percent Effect (Trypanosoma cruzi): -4.2% | Percent Effect [5]: 2.73% | Percent Effect [6]: 2.83% | Percent Effect (Homo sapiens): -0.175% | Percent Effect [7]: 5.38% | Percent Effect [8]: 11.1% | Percent Effect [9]: -3.54%

CCN(CC(=O)NC)S(=O)(=O)N1CCCCCC1
Percent Effect [1]: -5.53% | Percent Effect [2]: 10.8% | Percent Effect [3]: -3.76% | Percent Effect [4]: 4.7% | Percent Effect (Trypanosoma cruzi): -0.489% | Percent Effect [5]: 3.72% | Percent Effect [6]: 6.61% | Percent Effect (Homo sapiens): 8.47% | Percent Effect [7]: 4.3% | Percent Effect [8]: 13.6% | Percent Effect [9]: -2.62%

Cc1nc(C(C)(C)NC(=O)Nc2ccccc2)no1
Percent Effect [1]: -11.3% | Percent Effect [2]: -2.74% | Percent Effect [3]: 2.23% | Percent Effect [4]: -0.244% | Percent Effect (Trypanosoma cruzi): -3.53% | Percent Effect [5]: 3.18% | Percent Effect [6]: 6.92% | Percent Effect (Homo sapiens): 17.2% | Percent Effect [7]: -2.15% | Percent Effect [8]: 0% | Percent Effect [9]: -0.168%

N#CC1(C(=O)N2CCN(c3nccs3)CC2)CCCCC1
Percent Effect [1]: -1.57% | Percent Effect [2]: 13.2% | Percent Effect [3]: 7.71% | Percent Effect [4]: 8.98% | Percent Effect (Trypanosoma cruzi): -2.26% | Percent Effect [5]: 2.68% | Percent Effect [6]: 11% | Percent Effect (Homo sapiens): -3.2% | Percent Effect [7]: 7.35% | Percent Effect [8]: 17.1% | Percent Effect [9]: -6.21%

COc1cc(CNC2CCc3nc(C(C)C)nn3C2)cc2c1OCO2 (stereo unspecified)
Percent Effect [1]: -3.28% | Percent Effect [2]: 2.63% | Percent Effect [3]: -0.342% | Percent Effect [4]: 1.45% | Percent Effect (Trypanosoma cruzi): -0.28% | Percent Effect [5]: 3.24% | Percent Effect [6]: -0.592% | Percent Effect (Homo sapiens): -4.24% | Percent Effect [7]: 1.48% | Percent Effect [8]: -6.17% | Percent Effect [9]: -3.88%

O=C(NCC1OCCc2cn(CC3CC3)nc21)c1ccsc1 (stereo unspecified)
Percent Effect [1]: -5.87% | Percent Effect [2]: 18.2% | Percent Effect [3]: 2.23% | Percent Effect [4]: -1.55% | Percent Effect (Trypanosoma cruzi): 3.65% | Percent Effect [5]: 1.94% | Percent Effect [6]: 12.2% | Percent Effect (Homo sapiens): 8.57% | Percent Effect [7]: 2.12% | Percent Effect [8]: 14.1% | Percent Effect [9]: -7.27%

CCc1ccc(C(=O)NC2CCN(c3cnn(C)c3)C2=O)o1 (stereo unspecified)
Percent Effect [1]: -6.02% | Percent Effect [2]: 2.7% | Percent Effect [3]: -5.86% | Percent Effect [4]: 6.69% | Percent Effect (Trypanosoma cruzi): 8.11% | Percent Effect [5]: -0.744% | Percent Effect [6]: 8.84% | Percent Effect (Homo sapiens): -0.708% | Percent Effect [7]: 3.23% | Percent Effect [8]: 11.1% | Percent Effect [9]: -7.33%

Cc1cnc(CN(C)C2CCN(CC(=O)N(C)c3nccs3)C2)o1 (stereo unspecified)
Percent Effect [1]: 2.75% | Percent Effect [2]: 17.7% | Percent Effect [3]: 3.25% | Percent Effect [4]: -2.38% | Percent Effect (Trypanosoma cruzi): -8.4% | Percent Effect [5]: 0.76% | Percent Effect [6]: 13.2% | Percent Effect (Homo sapiens): 40.8% | Percent Effect [7]: 1.48% | Percent Effect [8]: -3.8% | Percent Effect [9]: -6.37%
